In all, about 2,000 compounds went through this assay and about 190 (9.5%) were called active. Roughly 14% stayed inconclusive and do not appear here.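 The calls were made as follows: active = fitted activation curve crossing 40% at a concentration no higher than the sample's top valid tested dose; inconclusive = flat fitted curve at 30% to 70% activation, or poor curve fit; inactive = signal decrease, flat curve within 30%, or the rest.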 A selection follows.

The experiment in a line: sustained heat shock response element induction – cell-based, mouse, luciferase, cherry-pick, dose, confirmation (AID 602296).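 Also: test compounds applied by themselves with no MG132 co-treatment.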 To be noted: NIH3T3-HGL HSF-1 response element luciferase, 48 h; series mostly up to 26 µM.
For `CCOC(=O)CC(NC(=O)C1c2ccccc2Oc2ccccc21)c1ccccc1Cl` (configuration not stated), the outcome was inactive.

As to `COc1cccc(-c2c(C#N)c(N)nc3c2c(C)nn3-c2ccccc2)c1O`, the outcome was inactive.

Take `O=C(COC(=O)/C=C/c1cccc([N+](=O)[O-])c1)NCc1ccco1`: the call was inactive.

For the compound `CN(C)c1ccc(C(CNC(=O)c2ccccc2)c2c[nH]c3ccccc23)cc1` (configuration not stated), the compound was called inactive.

For the compound `CCOC(=O)CC1C(=O)NCCN1S(=O)(=O)c1cc(Cl)c(Cl)cc1Cl` (configuration not stated), the call was inactive.

As for `O=C(CCC1CCCC1)N=C1SC2CS(=O)(=O)CC2N1c1ccccc1F` (configuration not stated), the compound was called inactive.

For `S=c1nc(SCc2ccccc2)[nH]c2ccccc12`, the outcome was inactive.

As for `O=C(Nc1ccc(OCC(F)(F)C(F)F)c(C(F)(F)F)c1)c1ccccc1O`, the compound was classed as inactive.

Take `CC(C)N(Cc1ccccc1)C(=O)COC(=O)/C=C/c1cnc2ccccc2n1`: the compound was called inactive.

For `CCN(CCCNC(=O)CCCN1C(=O)COc2ccc(C)cc21)c1cccc(C)c1`, the compound was classed as inactive.

As to `Cc1ccc(C)c(NC(=O)CS(=O)(=O)c2cn(C)c3ccccc23)c1`, the result was inactive.

For the compound `Cc1ccc(NC2OC(CO)C(O)C2O)cc1[N+](=O)[O-]` (configuration not stated), the outcome was inactive.

Turning to `COc1cccc(/C=N/Nc2ccc([N+](=O)[O-])cn2)c1O`, the call was inactive.

`CCCC(=O)O/N=C(\c1ccccc1)c1ccncc1`: the result was inactive.

For `COc1ccc(C)cc1NC(=O)CSc1nnc(COc2ccc(Cl)cc2)n1Cc1ccco1`, the compound was classed as inactive.

Consider `Cc1nc2ccccc2n1CC(O)COCC1CC=CCC1` (configuration not stated), for which the outcome was inactive.

Take `Cc1cccc(-[n+]2c(C)cc(C)c3c(=O)[nH]c(=O)[nH]c32)c1`: the outcome was inactive.

Take `O=C1CSC(=S)N1/N=C/c1cccc(C(F)(F)F)c1`: the result was inactive.

For `CN(C)CCCCNCCCNC(=O)/C=N\O`, the result was inactive.

For the compound `CN(c1cccc(NC(=O)CN(c2cccc(Cl)c2)S(=O)(=O)c2ccc(Cl)cc2)c1)S(C)(=O)=O`, the outcome was inactive.

Turning to `CC1CN(C(=O)CS(=O)(=O)Cc2ccccc2)CC(C)O1` (configuration not stated), the compound was called inactive.

Turning to `Cc1ccc(C(=O)/C=C/c2cc(Br)cc(Br)c2O)o1`, the compound was classed as inactive.

With `Cc1c(-n2cc(C(=O)c3ccccc3O)cc(C#N)c2=O)c(=O)n(-c2ccccc2)n1C`, the compound was classed as inactive.

On to `O=C(/C=C/c1ccc(Cl)cc1Cl)N(Cc1ccccc1)C1CCS(=O)(=O)C1` (configuration not stated), for which the call was inactive.

`OCC1(Cc2cccc(C(F)(F)F)c2)CCN(Cc2cc3ccccc3o2)CC1`: the compound was called inactive.

As for `Cc1ccc(S(=O)(=O)c2c(N)n(-c3ccccc3)c3nc4ccccc4nc23)cc1`, the call was inactive.

In the case of `CN(CC(=O)Nc1ccccc1Cl)CC(=O)Nc1c(F)cccc1F`, the compound was called inactive.

Source of the values: PubChem BioAssay AID602296 (Broad Institute, 2012).
